Data published in PubChem BioAssay (NCI).
The panel holds about 79,000 compounds, 15% with a hit somewhere; the sample as a whole holds those more often. Active and inactive are the calls of the source. No stated cut-off is given here; in the data, active means growth inhibition above about 70%; inactive means the rest.

Legend:
[1] = NCI Yeast Anticancer Drug Screen. Data for the rad50 strain (AID 155);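 further: 0% = growth of vehicle-only cultures of the same strain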; conditions: S. cerevisiae rad50 strain growth inhibition, stronger effect = higher value
In short: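 A DNA repair-deficient yeast mutant serves as the test organism; compound-induced growth inhibition is calculated against vehicle-treated cells.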

[2] = NCI Yeast Anticancer Drug Screen. Data for the mec2-1 strain (AID 157); conditions: S. cerevisiae mec2-1 strain, stronger effect = higher value
In short: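 Yeast mec2-1 mutant treated with compound. Readout: growth inhibition vs vehicle controls.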

[3] = NCI Yeast Anticancer Drug Screen. Data for the sgs1 mgt1 strain (AID 161);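 further: 0% = growth of cultures given vehicle only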; conditions: S. cerevisiae sgs1 mgt1 strain, stronger effect = higher value
In short: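 Read-out: growth inhibition vs vehicle controls. Cells: mutant yeast strain deficient in DNA damage repair.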

[4] = NCI Yeast Anticancer Drug Screen. Data for the cln2 rad14 strain (AID 165);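 further: 0% = growth equal to vehicle treated cultures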; conditions: S. cerevisiae cln2 rad14 strain, stronger effect = higher value
In short: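 cln2 rad14 yeast strain; compound exposure; growth inhibition read vs vehicle controls.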

[5] = NCI Yeast Anticancer Drug Screen. Data for the bub3 strain (AID 167); conditions: S. cerevisiae bub3 mutant strain, stronger effect = higher value
In short: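 Inhibition values come from growth of compound-treated mutant yeast normalised to vehicle-treated controls.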

[6] = NCI Yeast Anticancer Drug Screen. Data for the mlh1 rad18 strain (AID 175); conditions: S. cerevisiae mlh1 rad18 strain growth inhibition, stronger effect = higher value
In short: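 Yeast w/ defined DNA-repair lesions; compound exposure; growth vs vehicle controls → % inhibition.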

[7] = at 5.0 µM (retest, dose inferred, filed as 0.5)
[8] = at 50.0 µM (retest, dose inferred, filed as 5.0)

Measured: growth inhibition

CC(=O)Nc1ccc2c(c1)C(=Nc1ccc(F)cc1)c1ccccc1-2
active: [1]; [8] 83% | [2]; [8] 84% | [4]; [8] 74% | [6]; [8] 94%
inactive: [1]; [7] 7% | [1]; at 50.0 µM 54.1% | [2]; [7] 0% | [2]; at 50.0 µM 4.35% | [3]; [7] 2% | [3]; [8] 62% | [3]; at 50.0 µM 14.3% | [4]; [7] -1% | [4]; at 50.0 µM 40.4% | [5]; [7] -4% | [5]; [8] 47% | [5]; at 50.0 µM 45.4% | [6]; [7] 0% | [6]; at 50.0 µM 50.7%

O=[N+]([O-])/C(Cl)=C(\Nc1ccccc1)C(Cl)=C(Cl)Cl
active: [1]; [8] 99% | [1]; at 50.0 µM 88.2% | [2]; [7] 82% | [2]; [8] 99% | [2]; at 50.0 µM 92.2% | [3]; [7] 73% | [3]; [8] 99% | [3]; at 50.0 µM 88.8% | [4]; [8] 99% | [4]; at 50.0 µM 90.9% | [5]; [7] 76% | [5]; [8] 99% | [5]; at 50.0 µM 90.4% | [6]; [7] 83% | [6]; [8] 99% | [6]; at 50.0 µM 85.1%
inactive: [1]; [7] 55% | [4]; [7] 64%

CCOC(=O)c1c(C)[nH]c(C(=O)C(N)C(=O)OCC)c1C (stereo not given)
inactive: [1]; [7] 8% | [1]; [8] -3% | [2]; [7] 6% | [2]; [8] -6% | [3]; [7] 7% | [3]; [8] -1% | [4]; [7] 3% | [4]; [8] -1% | [5]; [7] -3% | [5]; [8] -5% | [6]; [7] 4% | [6]; [8] -6%
active: [1]; at 50.0 µM 98% | [2]; at 50.0 µM 99.5% | [3]; at 50.0 µM 98.8% | [4]; at 50.0 µM 99.5% | [5]; at 50.0 µM 99.4% | [6]; at 50.0 µM 99%

CO/C(=N\N=C(/c1ccccc1)C(F)(F)F)c1ccncc1
inactive: [1]; [7] 44% | [1]; at 50.0 µM 45% | [2]; [7] 0% | [2]; [8] 58% | [2]; at 50.0 µM 62.6% | [3]; [7] 15% | [4]; [7] 25% | [4]; [8] 52% | [4]; at 50.0 µM 44.5% | [5]; [7] 2% | [6]; [7] 0% | [6]; [8] 66% | [6]; at 50.0 µM 65%
active: [1]; [8] 75% | [3]; [8] 76% | [3]; at 50.0 µM 71.8% | [5]; [8] 79% | [5]; at 50.0 µM 75.2%

Cc1cccc(C)c1NC(=O)CCc1nnc(N)n1N
inactive: [1]; [7] 17% | [1]; [8] 4% | [1]; at 50.0 µM -20.6% | [2]; [7] -1% | [2]; [8] -3% | [2]; at 50.0 µM 3.75% | [3]; [7] 7% | [3]; [8] -2% | [3]; at 50.0 µM 18.8% | [4]; [7] -6% | [4]; [8] 6% | [4]; at 50.0 µM -23.4% | [5]; [7] -3% | [5]; [8] -2% | [5]; at 50.0 µM 8.7% | [6]; [7] -3% | [6]; [8] -1% | [6]; at 50.0 µM 16.4%
